What all share (conditions): concentration: 1 μM, replicates: in singlicate; n = 1
Assay [1] relates to T1, PFTK1.
T1 construct: gene CDK14

Assay [2] has as its system PHKG1.
Assay [3] concerns PHKG2.
The test system of assay [4] is PIK3C2B.
Assay [5] deals with PIK3C2G.
The subject of assay [6] is PIK3CA.
Assay [7] has as its system PIK3CB.
For assay [8], the system named is PIK3CD.
The test system of assay [9] is PIK3CG.
The test system of assay [10] is T2, PIK4CB.
T2 construct: gene PI4KB
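Also: KINOMEscan kinase panel screen.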

Turning to `O=c1cc(N2CCOCC2)nc2n(Cc3cccc(Cl)c3Cl)c(C3CC3)nn12` [GSK2358994], the “%Inh” value was determined as 0% in assay [1]; 8% in [2]; 0% in assay [3]; 70% in assay [4]; 64% in assay [5]; 8% in [6]. Also, the “%Inh” value in assay [7] is 100%; in assay [8] it was 82%; in assay [9], 45%; in assay [10], 0%.

Consider `CCc1ccnc(/C=C/c2n[nH]c3cc(Sc4ccccc4C(=O)NC)ccc23)c1`, for which the “%Inh” value worked out at 8% in assay [1]; 17% in [2]; 6% in [3]; 0% in [4]; 0% in [5]; 0% in [6]. The “%Inh” value in [7] is 0%; in assay [8], 10%; in assay [9] it was 0%; in [10], 0%.

With `COc1ccc(CNC(=O)NC2CCN(c3ccnc(Nc4ccc(OC)cc4)n3)C2)cc1` (centres unmarked) [GSK1379727], the “%Inh” value in assay [1] is reported as 9%; in assay [2], 0%; in [3], 0%; in assay [4] it was 0%; in assay [5], 0%; in assay [6], 0%. Moreover, the “%Inh” value in assay [7] is listed as 0%; in [8] it was 26%; in assay [9], 0%; in [10], 2%.

Turning to `Cl.Nc1ncnc2occ(-c3ccc(NC(=O)Nc4cc(C(F)(F)F)ccc4F)cc3)c12` [SB-707548], the “%Inh” value in assay [1] stood at 79%; in assay [2], 0%; in [3], 8%; in assay [4], 0%; in assay [5], 23%; in [6] it was 0%. The “%Inh” value in [7] is 8%; in assay [8], 27%; in assay [9] it was 6%; in assay [10], 0%.

As to `Cc1cccc(Cn2ccn3c(=O)cc(N4CCOCC4)nc23)c1` [GSK2297542], the “%Inh” value in assay [1] amounted to 15%; in assay [2], 1%; in assay [3], 8%; in [4], 4%; in assay [5], 0%; in [6], 12%. Further, the “%Inh” value in assay [7] was found to be 100%; in assay [8], 52%; in assay [9], 10%; in assay [10], 0%.

As for `COc1ccc(Nc2ncc(C#N)c(Nc3ccccc3C(N)=O)n2)cc1N1CCN(C)CC1.Cl` [GSK1558669], the “%Inh” value in assay [1] was 99.4%; in assay [2] it was 89%; in [3], 85%; in assay [4] it was 0%; in assay [5] it was 0%; in assay [6] it was 0%. In addition, the “%Inh” value in assay [7] worked out at 0%; in assay [8] it was 0%; in [9], 0%; in assay [10], 15%.

As for `O=C(NOCC1CC1)c1ccc(F)c(F)c1Nc1ccc(I)cc1Cl`, the “%Inh” value in assay [1] was found to be 0%; in [2], 0%; in [3], 0%; in assay [4], 0%; in [5], 0%; in [6] it was 15%. Also, the “%Inh” value is on record as 0% in [7], 0% in assay [8], 0% in assay [9] and 100% in [10].

Consider `Cn1cc(-c2ccc3c(c2)CCN3C(=O)Cc2ccccc2Cl)c2c(N)ncnc21` [GSK2608885], for which the “%Inh” value in assay [1] worked out at 8%; in [2], 1%; in [3], 0%; in assay [4] it was 0%; in assay [5], 0%; in assay [6], 0%. For the same compound, the “%Inh” value in assay [7] was 11%; in assay [8], 30%; in [9] it was 3%; in [10], 8%.

For `Cc1c(Cn2c(C)nn3c(=O)cc(N4CCOC(C)C4)nc23)cccc1C(F)(F)F` (centres unmarked) [GSK2344444], the “%Inh” value is reported as 48% in [1]; 0% in [2]; 0% in [3]; 31% in assay [4]; 24% in assay [5]; 5% in assay [6]. In addition, the “%Inh” value is reported as 97.4% in [7], 92.7% in assay [8], 64% in assay [9] and 0% in [10].

Turning to `O=C1NC(=O)C(N2CCc3ccccc32)=C1c1cccc(Cl)c1` [SB-408010], the “%Inh” value in assay [1] was found to be 5%; in assay [2], 0%; in assay [3], 0%; in [4] it was 0%; in assay [5] it was 0%; in [6], 0%. For the same compound, the “%Inh” value is listed as 33% in [7], 9% in assay [8], 0% in assay [9] and 5% in [10].

With `CCc1nc(-c2cccc(C)c2)c(-c2ccnc(NCc3ccccc3)c2)s1`, the “%Inh” value in assay [1] is on record as 1%; in [2], 0%; in assay [3] it was 22%; in [4], 0%; in [5], 18%; in [6], 0%. Besides, the “%Inh” value in [7] is 16%; in [8], 0%; in assay [9] it was 0%; in [10] it was 0%.

Regarding `CN(C1=C(c2ccccc2)C(=O)NC1=O)c1ccccc1` [SB-334860], the “%Inh” value in [1] turned out to be 21%; in assay [2], 0%; in [3] it was 0%; in assay [4], 0%; in assay [5], 3%; in [6] it was 0%. Moreover, the “%Inh” value in assay [7] worked out at 25%; in assay [8] it was 7%; in [9] it was 10%; in assay [10] it was 13%.

Regarding `Cc1nnc(-c2ccc3ncc(-c4ccc(S(C)=O)cc4)n3c2)o1` (centres unmarked), the “%Inh” value in [1] came out at 0%; in [2], 20%; in assay [3] it was 0%; in assay [4], 13%; in [5], 28%; in [6], 3%. Besides, the “%Inh” value in assay [7] is reported as 64%; in [8], 0%; in [9], 3%; in assay [10] it was 0%.

As for `O=C(c1ccc(-c2cc(-c3c[nH]nc3-c3ccccn3)ccn2)cc1)N1CCOCC1` [GW812171], the “%Inh” value was found to be 20% in [1]; 1% in [2]; 0% in assay [3]; 0% in assay [4]; 0% in assay [5]; 29% in assay [6]. Moreover, the “%Inh” value in assay [7] was 0%; in assay [8] it was 0%; in [9] it was 0%; in assay [10] it was 8%.

Consider `CC(C)Oc1ccc2c(-c3ccnc(Nc4ccc(N5CCN(C)CC5)cc4)n3)cnn2n1` [GW696155], for which the “%Inh” value in assay [1] amounted to 55%; in assay [2] it was 51%; in assay [3] it was 84%; in assay [4] it was 0%; in [5], 0%; in assay [6] it was 0%. Further, the “%Inh” value in assay [7] came to 21%; in [8] it was 45%; in assay [9], 30%; in assay [10] it was 33%.

Regarding `Cc1c2ccc(N(C)c3ccnc(Nc4cccc(S(N)(=O)=O)c4)n3)cc2nn1Cc1ccccc1.Cl.Cl` [GW787226], the “%Inh” value in assay [1] was found to be 27%; in assay [2] it was 0%; in assay [3] it was 0%; in assay [4], 5%; in assay [5] it was 0%; in assay [6], 0%. The “%Inh” value in [7], in [8], in assay [9] and in assay [10] was 0% throughout.

Take `N#Cc1ccc(-c2cc(-c3c[nH]nc3-c3ccccn3)ccn2)cc1` [GW693028]: the “%Inh” value in [1] was determined as 19%; in assay [2] it was 0%; in [3] it was 0%; in assay [4], 0%; in assay [5], 0%; in assay [6], 0%. Moreover, the “%Inh” value in assay [7], in assay [8], in [9] and in [10] was 0% in each case.

Source of the values: paper PMC5540273 (PLoS ONE, 2017).
